Assay outcomes from PubChem BioAssay.
OPRM1-OPRD1 inv: inverse agonists of MOR-DOR heterodimerization, primary screen, cell-based, luminescence; Mu-type opioid receptor (Homo sapiens) + Delta-type opioid receptor (Homo sapiens), …; cell-based MOR-DOR heterodimer luminescence, inverse agonism; inhibition, % at 9.3 µM; 340,000 tested, 0.21% active; in the data active = inhibition above about 22%, passing the limit was not always enough
HTR5A inv ag: HTR5A inverse agonists in luminescence cell assay, primary screen, counter-screen for OPRM1-OPRD1 heterodimer inverse agonist project, full-deck HTS; 5-hydroxytryptamine receptor 5A (Homo sapiens), P47898; HTR5A cell line, inverse agonism; inhibition, % at 9.3 µM; 340,000 tested, 0.083% active; AID 504634, 2011; in the data active = inhibition mostly above about 23%, no sharp cut-off; inactive = mostly below about 18%
Target sequence (P47898 whole entry, looked up): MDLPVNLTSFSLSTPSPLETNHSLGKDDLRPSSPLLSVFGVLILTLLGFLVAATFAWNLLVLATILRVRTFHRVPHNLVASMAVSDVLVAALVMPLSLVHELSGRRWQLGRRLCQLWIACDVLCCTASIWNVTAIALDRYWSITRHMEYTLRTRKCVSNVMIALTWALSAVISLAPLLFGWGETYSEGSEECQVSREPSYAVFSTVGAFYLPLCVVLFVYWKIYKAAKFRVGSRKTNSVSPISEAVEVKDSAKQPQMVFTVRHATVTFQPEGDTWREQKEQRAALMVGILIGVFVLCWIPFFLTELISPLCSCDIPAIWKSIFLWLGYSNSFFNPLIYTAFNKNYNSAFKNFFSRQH
PolyA inh: polyadenylation inhibitors in yeast reporter cells, primary screen, luminescence, S. cerevisiae | S. cerevisiae SKY197-pL101 polyadenylation reporter, beta-gal luminescence; efflux-impaired pdr1/pdr3 knockout yeast; score 100 = 6 SD above DMSO | activity score, % at 12 µM | 300,000 tested, 0.02% active | AID 1875, 2009;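 active = lowest replicate activity score at least 50, where 100 means six control SD above control mean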;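 note: yeast exposed to compound for 9 h at 30 °C; higher score means more reporter readthrough which indicates perturbed polyadenylation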
NALP1 yeast inh: NALP1 inflammasome inhibitors in reconstituted yeast, colorimetric, S. cerevisiae, triplicate retest | S. cerevisiae NALP1/ASC/caspase-1 growth, X-gal OD620, 72 h | inhibition, % at 10 µM | 280,000 tested, 0.61% active | AID 2071, 2009; in the data active = inhibition mostly above about 24%, no sharp cut-off; inactive = mostly below about 32%
MOR-DOR ag: agonists of OPRM1-OPRD1 heterodimerization, primary screen, cell-based, luminescence; 340,000 tested, 0.3% active; cells; Mu-type opioid receptor (Homo sapiens) + Delta-type opioid receptor (Homo sapiens), …; activation, % at 9.3 µM; in the data active = activation above about 18%
HTR5A ag: HTR5A agonists in luminescence cell assay, primary screen, counter-screen for OPRM1-OPRD1 heterodimer agonist project, full-deck HTS; 5-hydroxytryptamine receptor 5A (Homo sapiens), P47898; cell-based; activation, % at 9.3 µM; 340,000 tested, 0.61% active; in the data active = activation mostly above about 9.5%, no sharp cut-off; inactive = mostly below about 7.6%
MOR-DOR inv conf: inverse agonists of MOR-DOR heterodimerization, confirmation, cell-based, luminescence; 580 tested, 20% active; shares compounds with OPRM1-OPRD1 inv; cells expressing OPRM1/OPRD1 heterodimer; inhibition, % at 9.3 µM; AID 504900, 2011; in the data active = inhibition above about 32%
HTR5A inv ctr2: HTR5A inverse agonists, counter-screen for OPRM1-OPRD1 inverse agonist project, cell-based, luminescence | inhibition, % at 9.3 µM | AID 504914, 2011 | 580 tested, under 10 active | HTR5A-expressing cells, inverse agonism | shares compounds with OPRM1-OPRD1 inv; call rule not given here
A number is an active result; . = inactive; / = not tested or not shown. Most compounds without a hit are left out; they make up all but 1.6% or so of the library.

SMILES	OPRM1-OPRD1 inv	HTR5A inv ag	PolyA inh	NALP1 yeast inh	MOR-DOR ag	HTR5A ag	MOR-DOR inv conf	HTR5A inv ctr2
CC1CCCN(c2ccc(/C=C(\C#N)c3nn(-c4ccccc4)c(N)c3C#N)cc2[N+](=O)[O-])C1 (stereo unspecified)	29	.	.	.	.	.	.	.
Cc1c(C(=O)Nc2ccccc2N2CCN(C)CC2)oc2ccc(F)cc12	.	.	/	/	.	.	/	/
CCCS(=O)(=O)N1CCC(C(=O)Oc2ccc(OC)cc2)CC1	.	.	.	.	.	.	/	/
CCCCCCCCCCCC(=O)c1c(O)cccc1O	.	.	.	.	.	.	/	/
Cn1c(SSc2ccc(-c3cccnc3)n2C)ccc1-c1cccnc1	41	.	/	/	.	.	.	.
CCOCCCNC(=O)/C(C#N)=C/c1cc(OC)c(O)c([N+](=O)[O-])c1	30	.	.	.	.	.	.	.
Cc1cc(S(=O)(=O)Nc2ccc3ccccc3c2)c(C)s1	.	.	.	.	.	.	/	/
Cn1c(/C=C/c2cccc([N+](=O)[O-])c2)c([N+](=O)[O-])c(=O)n(C)c1=O	29	.	.	.	.	.	.	.
Cc1ccc(NC(=O)Cn2c(=O)cnc3ccccc32)cc1S(=O)(=O)N(C)C	.	.	.	.	.	.	/	/
O=C1C(=O)N(Cc2cccc([N+](=O)[O-])c2)c2ccccc21	52	.	.	.	.	.	.	.
Cc1ccc2c(c1)C(=O)C(=O)N2Cc1ccc(F)cc1	39	.	/	/	.	.	.	.
COc1cc(-n2nc(C)c3c2OC(N)=C(C#N)C3c2ccccc2)c(Cl)c(Br)c1O (stereo unspecified)	34	.	.	.	.	.	.	.
CCNC(=O)CN1C(=O)NC(Cc2ccccc2)(Cc2ccccc2)C1=O	.	.	.	.	.	.	/	/
CN(C)c1ccc(CC(=O)c2nc3ccccc3s2)cc1	24	.	.	.	.	.	.	.
CSC1=C(C#N)C(c2ccccc2C)C(C#N)=C(N)N1 (stereo unspecified)	38	.	/	.	.	.	.	.
COc1ccccc1CNC(=O)C1CC(c2ccccc2[N+](=O)[O-])=NO1 (stereo unspecified)	.	.	.	.	.	.	/	/
Cc1cc(N/C(=N\S(=O)(=O)c2ccc(F)cc2F)c2ccccc2)no1	.	.	.	.	.	.	/	/
O=C(NNC(=S)NCC1CCCO1)c1cc(Br)ccc1Cl (stereo unspecified)	33	.	.	.	.	.	.	.
NN=C1C(=O)c2cccc3cccc1c23	57	.	/	/	.	.	.	.
COc1ccc(-n2c(CN3CCN(c4ccccn4)CC3)nc3ccc([N+](=O)[O-])cc3c2=O)c(OC)c1	.	.	.	.	.	.	/	/
COc1ccc(C2=NN(CN3C(=O)C(=O)c4ccccc43)C(c3ccc(OC)cc3)C2)cc1 (stereo unspecified)	44	.	.	.	.	.	.	.
CC(=O)c1cccc2c(O)c(C3=Nc4ccccc4C3=O)[nH]c12	36	.	.	.	.	.	.	.
Nc1ccc2c(c1)CC(=O)c1ccccc1S2	45	.	.	.	.	.	.	.
Cc1ccc2c(c1)C(=O)C(=O)N2Cc1ccccc1	38	.	/	/	.	.	.	.
Cc1ccc2cc(C=O)c(N3CCOCC3)nc2c1C	36	.	.	.	.	.	.	.
